Bioassay records from PubChem BioAssay.
IL1B secr inh = inhibitors of inflammasome signaling (IL-1 beta secretion); THP-1 LPS/ATP IL-1B secretion, AlphaLISA, 16 h; active compounds read low; activity change, % at 57.5 µM; hit rate 4.7% among 360,000; in the data active means activity change below about -50%; inconclusive means mostly about -30% to -49%
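THP-1 cells pretreated 1 hr with compounds (up to 57.5 uM final), then stimulated with LPS (250 ng/mL final) plus ATP (1.25 mM final); secreted IL-1B measured by AlphaLISA after 16 hr, decreased signal indicating inhibition.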
HT1080-NT tox = kills 2HG-producing HT-1080-NT fibrosarcoma cells; HT-1080-NT fibrosarcoma viability, CellTiter-Glo ATP luminescence, 48 h; Potency, µM (titrated, usually from 46.1 µM), for inactives: top-dose activity, negative = less viability, most hits filed as cytotoxic; hit rate 1.6% among 360,000; AID 686970;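 further: NT is the 2HG producing partner of a matched IDH1 knockdown line; potency means the concentration at half of the fitted maximal effect; 0% = DMSO-treated cells and -100% = media-only wells without cells; nearly all actives have a fitted effect of over 55% in size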
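HT-1080-NT; 750 cells/well; 5% FBS RPMI; 48 h compound, 37 degrees C; CellTiter-Glo luminescence; curve fitting and curve-class assignment.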
TDP1 cell noCPT = qHTS for Inhibitors of human tyrosyl-DNA phosphodiesterase 1 (TDP1): qHTS in cells in absence of CPT; DT40 Tdp1-/- hTDP1 cells, no CPT, ATP luminescence, 48 h; Potency, µM (top dose mostly 46.2 µM), for the others: top-dose activity change, negative = growth inhibition, actives largely listed as inhibitors; hit rate 15% among 420,000; further: potency means the concentration at half of the fitted maximal effect; nearly all actives have a fitted effect of over 55% in size
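Chicken DT40 Tdp1-/- cells stably complemented with human TDP1 were seeded at 400 cells/well with DMSO in place of 20 nM camptothecin. After compound pinning, cells grew at least 48 hr at 37 °C; viability read by CellTiter-Glo luminescence.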
12-LOX inh = blocks human arachidonate 12S-lipoxygenase. purified 12hLO, xylenol orange hydroperoxide absorbance. Potency, µM (highest dose often 108 µM), for the others: at the highest dose activity change, negative = inhibition, most hits filed as inhibitors. hit rate 1.1% among 580,000. AID 1671190; further: potency means the concentration at half of the fitted maximal effect
Target sequence (P18054 whole entry, looked up): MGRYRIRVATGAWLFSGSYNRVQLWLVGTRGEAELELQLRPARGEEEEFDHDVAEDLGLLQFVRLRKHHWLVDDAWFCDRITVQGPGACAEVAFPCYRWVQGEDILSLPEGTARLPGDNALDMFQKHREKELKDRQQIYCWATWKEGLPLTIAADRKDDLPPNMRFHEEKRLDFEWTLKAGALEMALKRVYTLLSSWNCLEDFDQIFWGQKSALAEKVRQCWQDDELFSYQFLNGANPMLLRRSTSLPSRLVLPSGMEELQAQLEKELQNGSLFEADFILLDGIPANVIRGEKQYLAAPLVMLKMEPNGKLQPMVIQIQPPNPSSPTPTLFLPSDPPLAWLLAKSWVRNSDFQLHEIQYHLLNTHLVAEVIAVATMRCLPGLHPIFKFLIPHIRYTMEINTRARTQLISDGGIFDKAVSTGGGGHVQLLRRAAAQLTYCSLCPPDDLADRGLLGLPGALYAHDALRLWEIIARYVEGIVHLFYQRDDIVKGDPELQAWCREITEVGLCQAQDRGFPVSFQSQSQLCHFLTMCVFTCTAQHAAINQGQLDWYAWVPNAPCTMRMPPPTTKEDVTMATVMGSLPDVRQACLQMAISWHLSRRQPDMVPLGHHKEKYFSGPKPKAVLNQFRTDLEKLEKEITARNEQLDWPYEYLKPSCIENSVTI
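Purified human 12hLO at 150 nM in 25 mM Hepes, 0.01% Triton X-100, pH 7.0, preincubated 15 min at room temperature with compound. Reaction started with 40 uM arachidonic acid, 30 min at room temperature. Hydroperoxide measured by Fe-xylenol orange, 573/405 nm absorbance ratio.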
TDP1 cell CPT = DT40-hTDP1 cell growth loss with CPT | chicken DT40 Tdp1-/-;hTDP1 cells + 20 nM CPT, ATP luminescence, 48 h | Potency, µM (top dose mostly 46.2 µM), for the others: at the highest dose activity change, negative = growth inhibition, actives largely listed as inhibitors | hit rate 12% among 420,000 | AID 686979; further: potency means the concentration at half of the fitted maximal effect; nearly all actives have a fitted effect of over 55% in size
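Cell growth measured by CellTiter-Glo luminescence after a minimum 48 h, 37 C compound exposure with 20 nM CPT in Tdp1-knockout DT40 cells stably expressing hTDP1, seeded 400/well; qHTS titration format.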
HT1080 IDH1KD tx = HT-1080 IDH1 knockdown cell toxicity (counter line). hit rate 2% among 360,000. HT-1080 IDH1 knockdown viability, ATP luminescence, 48 h. Potency, µM (series often up to 46.1 µM), for the others: at the highest dose activity, negative = toxicity, usual class: cytotoxic;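 further: potency means the concentration at half of the fitted maximal effect; 0% = DMSO wells and -100% = cell-free medium wells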
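Using the IDH1-knockdown HT-1080 line run in the same batch and compound series as the NT line, viability after 48 h at 37 °C was determined by CellTiter-Glo luminescence and expressed as % activity.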
* hit, by the source's call; i = inactive; u = inconclusive; x = not tested or not shown; ! = repeats disagree; [ ] = dose if it differs, or a comment. This excerpt belongs to a sample that is enriched for hits. Unless noted, the call rests on the fitted dose curve; in most records, active means well fitted curve in the direction sought with a large enough effect; inconclusive means small, poorly fitted or top-dose-only effect, or another doubt; inactive means no such curve, though single readings can be large; an effect the other way counts as inactive or inconclusive. Unless noted, on the % scale 0 is the no-effect control and ±100 the full control effect.

SMILES	IL1B secr inh	HT1080-NT tox	TDP1 cell noCPT	12-LOX inh	TDP1 cell CPT	HT1080 IDH1KD tx
COC(=O)C1OC(OC2CC[C@]3(C)C(CC[C@@]4(C)[C@@H]3CC=C3[C@@H]5CC(C)(C)CC[C@]5(C(=O)OC5OC(CO)C(O)C(O)C5O)CC[C@]34C)C2(C)C)C(O)C(O)C1O[C@H]1OCC(O)C(O)C1O (stereo partly drawn)	-56*	u	-74%	x	u	u
O=C(c1[nH]c(C(F)(F)F)nc1-c1ccccc1)N1CCN(c2ccccn2)CC1	41	u	u	-12%	u	23µM*
Cc1cc(C)cc(N(CC(=O)Nc2ccc(-c3nc4ccc(C)cc4s3)cc2)S(C)(=O)=O)c1	-20	u	15µM*	-17%	23µM*	u
CN(CC(=O)Nc1c(Cl)cccc1Cl)C(=O)c1cc(-c2cccs2)nn1-c1ccccc1	-2	7%	u	3%	u	4%
Cc1c(Cl)cccc1NC(=S)N1CCN(Cc2ccccc2)CC1	0	3%	-14%	0%	-28%	1%
Cc1ccc(NC(=O)CN2C(=O)c3ccccc3Sc3ncccc32)c(C)c1	x	x	23µM*	-6%	23µM*	x
CC1=NOC(=O)/C1=C\c1ccc(-c2cc(Cl)ccc2Cl)o1	-55*	-21%	u	2.2µM*	u	-23%
O=C(Nc1nccs1)c1cc([N+](=O)[O-])ccc1Cl	-25	u	u	0%	u	u
CC(Sc1ccc(Cl)cc1)C(=O)O (stereo not drawn)	x	x	x	-12%	x	x
Cc1ccccc1CC(=O)NC12CC3CC(CC(C3)C1)C2	x	x	x	27%	x	x
O=c1[nH]nc(-c2ccc(N3CCCCC3)c([N+](=O)[O-])c2)c2ccccc12	x	x	x	-2%	x	x
O=C(C[C@H]1NC(=O)c2ccccc2NC1=O)Nc1nc2c(s1)CCC2	x	x	x	20%	x	x
COc1ccc(N(CC(=O)NC2CCCC2)C(=O)Cn2nnc(-c3ccc(OC)c(OC)c3)n2)cc1	-1	0%	-17%	-5%	1%	5%
CCn1c(=O)c(C(=O)NCc2ccc(F)cc2)c(O)c2ccccc21	102	-6%	u	3%	9.2µM*	1%
COc1ccc(NS(=O)(=O)c2ccc(C)c(C(=O)N3CCN(Cc4cc(OC)ccc4OC)CC3)c2)cc1	-15	-12%	23µM*	13%	21µM*	-11%
COc1ccc(N2C(=O)CC(Sc3nnc(-c4ccccc4)o3)C2=O)cc1 (stereo not drawn)	-29	-1%	2.9µM*	-19%	2.9µM*	-1%
CC1(C)N=C(c2ccc(F)cc2)C(=O)N1CC(=O)Nc1ccccc1Cl	x	x	16µM*	-20%	u	x
CCCOc1cccc(-c2cc(C(=O)N/N=C/c3ccccn3)c3ccccc3n2)c1	-98*	-28%	9.2µM*	492%	12µM*	u
CC(=O)N1N=C(c2ccc(Cl)cc2)CC1c1ccco1 (stereo not drawn)	-10	-4%	u	0%	16µM*	-2%
COc1ccccc1N1CCN(C2CCCN(C(=O)c3ccc4nc(C)[nH]c4c3)C2)CC1 (stereo not drawn)	x	x	x	-4%	x	x
Cc1nn(CC(=O)NCc2cc3ccccc3[nH]2)c(C)c1[N+](=O)[O-]	-65*	0%	-20%	-22%	-26%	-3%
Cc1ccc(C(=O)N/C(=C\c2ccc(-c3ccccc3[N+](=O)[O-])o2)C(=O)NCCCN(C)C)cc1	5	-5%	5.8µM*	1%	5.2µM*	-20%
Cc1cccc(C(=O)N2CCc3cc(CNC(=O)CCc4ccccc4)ccc32)c1	x	x	13µM*	-22%	15µM*	x
CC(C)c1ccc(CC(=O)N2CCC2(C)C(=O)Nc2ccccc2)cc1 (stereo not drawn)	2	-7%	u	6%	u	-19%
CN(C)/C=C\C(=O)c1ccc(Br)cc1	x	x	x	4µM*	x	x
SMILES	IL1B secr inh	HT1080-NT tox	TDP1 cell noCPT	12-LOX inh	TDP1 cell CPT	HT1080 IDH1KD tx
S=C1NC(c2ccccc2)N2C(=S)NC(c3ccccc3)N12 (stereo not drawn)	-7	14%	-20%	16µM*	2%	11%
COc1ccc(CNc2nc(=S)[nH]c3cc(OC)c(OC)cc23)cc1	-6	10%	u	0%	-29%	0%
N#C/C(=C(/O)COC(=O)c1ccc2c(c1)OCCO2)c1nc2ccccc2[nH]1	-66*	7%	-1%	-21%	-4%	5%
CSC1=NC(C(Cl)(Cl)Cl)N=C(c2ccccc2)N1 (stereo not drawn)	40	u	3.7µM*	-18%	2.6µM*	21µM*
Cc1nn2cc(-c3ccc(OC(C)C)cc3)nc2s1	x	x	u	-21%	-25%	x
COc1ccc(-c2c(-c3cccc(C)c3)oc3ccc(-c4ccc5c(c4)OCO5)cc23)cn1	-7	15%	8.2µM*	2%	u	8%
Cc1ccc(CN(C)C(=O)c2nn(Cc3ccccc3)c(=O)c3ccccc23)o1	x	x	x	-39%	x	x
CN1CCN(C(=O)CCNC(=O)Cn2ccc3ccccc3c2=O)CC1	-1	-4%	u	0%	5%	-13%
CN(C)c1ccc(C(=S)Nc2ccccc2)cc1	-3	2%	16µM*	-14%	u	10%
COc1ccccc1-c1ccc(SCc2ccc(C)cc2)nn1	-18	-3%	15µM*	7%	u	-3%
CCOC(=O)C1CCN(S(=O)(=O)c2ccc(NC(=O)OC)cc2)CC1	13	-13%	-11%	0%	-7%	-13%
Cc1sc2ncnc(N3CCN(S(=O)(=O)c4ccccc4)CC3)c2c1C	32	7%	6.5µM*	x	8.2µM*	7%
Cc1noc(-c2cccn3c(CNC(=O)c4c[nH]c5ccccc45)nnc23)n1	x	x	x	81%	x	x
COCCN1CCn2c(nc3cc(NC(C)=O)ccc32)C1	15	14%	8%	-4%	10%	16%
Cc1cc(C)cc(NC(=S)NCc2cccs2)c1	0	-9%	u	u	15µM*	-1%
COc1cc2c(cc1OC)C(c1ccc(N)cc1)=NNC(=O)C2	x	x	15µM*	-7%	21µM*	x
Cc1ncc(C(=O)N2CCOCC2CC(=O)N2CCCC2)c(-c2ccccc2)n1 (stereo not drawn)	x	x	x	30%	x	x
CCCCn1c(=S)[nH]c2cc(S(=O)(=O)N3CCOCC3)ccc21	0	-5%	u	u	u	2%
Cc1cccc2sc(NNC(=O)c3ccc(S(=O)(=O)N4CCc5ccccc5C4)cc3)nc12	125	u	2.3µM*	u	2.6µM*	16µM*
